Screens as filed in PubChem BioAssay.
The sample as a whole holds a higher share of hits than the screen did.
Methyltransferases: Primary Screen for Target Class Profiling of Small Molecule Inhibitors of Methyltransferases; purified enzyme, MTase-Glo SAH luminescence; active compounds read low; calls only at 40 µM; hit rate 3.9% among 25,000; AID 1745853, 2022; call rule not given here
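Each enzyme was reacted with SAM and its substrate, with compounds tested once at 40 uM; SAH formed was read by MTase-Glo luminescence.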
Calls only; . = inactive; + = active, no number; ! = not confirmed by another sample.

SMILES	Methyltransferases
Cc1ccc(C)c(N2CCN(C(=O)c3ccc4c(=O)nc5c(-c6ccccc6)n[nH]n5c4c3)CC2)c1	.
COc1ccc2cc3n(c2c1)CC(C)(C(=O)NC1CCCC1)N(c1ccc(C)c(C)c1)C3=O (configuration not stated)	.
COc1ccc(/C=C/c2nc(NCCCN(C)C)c3ccccc3n2)cc1	+
C=C(F)c1sc(CNCCCNc2cc(=O)c3ccccc3[nH]2)c(C)c1Br	+
CNC1CCC(N(Cc2cccc(-c3ccncc3)c2)C(=O)c2sc3c(F)ccc(F)c3c2Cl)CC1 (configuration not stated)	+!
Cc1ccc(C)c(C(=O)CSc2nnc3n(C)c(=O)c4ccc(C(=O)NC5CCCCC5)cc4n23)c1	.
Cc1ccc(NC(=O)c2cc3n(n2)CC(C)(C(=O)NC2CCCCCC2)N(C)C3=O)c(Cl)c1 (configuration not stated)	.
CC1CCCCCCCc2cc(O)cc(O)c2C(=O)O1 (configuration not stated)	+
CNc1nc(Nc2ccc(C(=O)N3CCOCC3)cc2OC)ncc1Cl	.
O=C(CCc1nnc2n(Cc3ccc(Cl)cc3)c(=O)c3ccccc3n12)N1CCC(N2CCCCC2)CC1	+
C[C@@H]1CC[C@]2(C(=O)O)CC[C@]3(C)C(=CCC4[C@@]5(C)C[C@@H](O)[C@H](O)[C@@](C)(CO)C5CC[C@]43C)C2[C@H]1C (some centres not stated)	.
CCN1C(=O)c2cc3ccccc3n2CC1(C)C(=O)NCC(=O)NCc1ccc(OC)cc1 (configuration not stated)	.
CCCn1c(=O)c2ccccc2n2c(=O)n(Cc3ccc(Cl)cc3)nc12	.
CCc1cc2c(cc3n2CC(C)(C(=O)NC2CCC(C)CC2)N(c2ccccc2C)C3=O)s1 (configuration not stated)	.
Cc1ccc(C)c(NC(=O)c2ncn3c2C(=O)N(C2CC2)C(C)(C(=O)NCc2ccc(F)cc2)C3)c1 (configuration not stated)	.
COc1ccc2cc3n(c2c1)CC(C)(C(=O)NCC1CCCO1)N(Cc1ccc(C)cc1)C3=O (configuration not stated)	.
COc1cc(N2CCC(N3CCN(C)CC3)CC2)ccc1Nc1ncnc(Nc2ccccc2S(=O)(=O)C(C)C)n1	.
O=C1c2cc3occc3n2CC(C(=O)NC2CCCCCCC2)(c2ccccc2)N1Cc1ccccc1 (configuration not stated)	.
COc1ccc(S(=O)(=O)c2nnn3c2nc(Nc2ccccc2C)c2ccccc23)cc1	.
NC(=O)COc1cccc(CN2CCN(c3ccc(F)cc3F)CC2)c1	.
Cn1c(=O)c2ccc(C(=O)NC3CCCCC3)cc2n2c(=O)n(CC(=O)c3ccccc3)nc12	.
CC1c2cccn2CCN1C(=O)Nc1ccccc1F (configuration not stated)	.
CNc1nc(Nc2ccc(C(=O)N3CCOCC3)cc2OC)nc2[nH]cc(Cl)c12	.
C=CCn1c(=O)c2c(nc(-c3ccc(S(=O)(=O)O)cc3)n2C)n(C)c1=O	.
CC(C)CCn1c(=O)c2ccccc2n2c(=O)n(CC(=O)N3CCN(c4ccc(F)cc4)CC3)nc12	.
SMILES	Methyltransferases
CCCC1c2ccc(C)n2CCN1C(=O)Nc1ccccc1C(F)(F)F (configuration not stated)	.
Cn1ncc2c(C(=O)NC3CCCCCC3)cc(C(C)(C)C)nc21	.
CN1C(=O)c2ccccc2NC(=O)[C@]12O[C@@H]2c1cccc(O)c1	.
N#Cc1ccc2[nH]cc(CCCCN3CCN(c4ccc5oc(C(N)=O)cc5c4)CC3)c2c1	+
CC(C)(C)c1cc2n(n1)CC(C)(C(=O)NCc1ccccc1)N(c1ccc(F)cc1)C2=O (configuration not stated)	.
COc1ncccc1-c1n[nH]c2c1CC(=O)N(Cc1ccccc1)C2	.
Cc1ccc(CCN2C(=O)c3cc4ccccc4n3CC2(C)C(=O)NCc2ccccc2)cc1 (configuration not stated)	.
Cc1cccc(NC(=O)Cn2nc3n(C(C)C)c(=O)c4ccc(C(=O)NC(C)C)cc4n3c2=O)c1	.
Cc1cc(C)cc(N2C(=O)c3cc(C(C)(C)C)nn3CC2(C)C(=O)NCc2ccccc2)c1 (configuration not stated)	.
CCN1C(=O)c2cc(C(=O)NCc3ccccn3)nn2CC1(C)C(=O)NC1CCCC1 (configuration not stated)	.
CCCC[C@@]1(C2CCCC2)Cc2cc(OCC(=O)O)c(Cl)c(Cl)c2C1=O	+
Cc1ccc(NC(=O)N2CCn3cccc3C2C(C)C)cc1C (configuration not stated)	.
CCOc1ccc(Nc2nc3c(S(=O)(=O)c4ccccc4)nnn3c3ccccc23)cc1	.
Cc1cccc(N2CCN(S(=O)(=O)c3ccc4[nH]c(=O)[nH]c4c3)CC2)c1C	.
CCC(C)NC(=O)c1ccc2c(=O)n(C(C)C)c3nn(CC(=O)Nc4cc(C)cc(C)c4)c(=O)n3c2c1 (configuration not stated)	.
CCNc1nc(Nc2cc(F)c(C(=O)N3CCOCC3)cc2OC)ncc1C(F)(F)F	+
Cc1ccc(Cl)cc1N1C(=O)c2cc3occc3n2CC1(C)C(=O)NC1CCCCCCC1 (configuration not stated)	.
COc1cc2c(NC3CCN(CC4CCCCC4)CC3)nc(N3CCCN(C(C)C)CC3)nc2cc1OCCCN1CCCCC1	+!
CCOCCCNc1nc2c(S(=O)(=O)c3cc(C)ccc3C)nnn2c2ccccc12	.
Cc1ccc(CNC(=O)C2(C)Cn3nc(C(=O)NCCc4cccc(C)c4)cc3C(=O)N2C)cc1 (configuration not stated)	.
O=C(O)c1ccc(O)c2ncc(N3CCCN(CCc4cccc5ccccc45)CC3)cc12	+
Cc1cccc(NC(=O)CSc2nnc3n(C)c(=O)c4ccc(C(=O)NC5CCCCC5)cc4n23)c1	.
COc1ccc(N2C(=O)c3ccc(-c4ccco4)n3CC2(C)C(=O)NCc2ccccc2)cc1 (configuration not stated)	.
Cc1cc(C)cc(NC(=O)CSc2nnc3n(Cc4ccccc4)c(=O)c4ccccc4n23)c1	.
CCC1c2ccc(C)n2CCN1C(=O)Nc1cc(Cl)ccc1C (configuration not stated)	.
SMILES	Methyltransferases
CCOC(=O)CCN(C(=O)c1ccc2c(c1)nc(CNc1ccc(C(=N)N)cc1)n2C)c1ccccn1	+
CCN1CCCC1CNC(=O)c1cc(S(=O)(=O)CC)c(N)cc1OC (configuration not stated)	.
CCOc1ccccc1CN1C(=O)c2nc3ccccc3n2CC1(C)C(=O)NC1CCCCC1C (configuration not stated)	.
O=C(Nc1cnc(Cl)nc1)c1ccc(F)c(F)c1	.
O=C(NCCNC(=O)c1cccnc1)c1cccnc1	.
C=C(C)C(=O)O[C@H]1C[C@@](C)(O)C(=O)CC(O)/C(C)=C\[C@H]2OC(=O)C(=C)[C@H]12 (some centres not stated)	.
O=C(Nc1ccc(C(F)(F)F)cn1)N1CCN(c2ncccc2C(F)(F)F)CC1	+
O=C1CN(Cc2cccc(Cl)c2)S(=O)(=O)c2ccccc2N1Cc1ccc(Cl)cc1	.
CCCn1c(=O)c2ccc(C(=O)NC(C)C)cc2n2c(SCc3ccc(C)cc3)nnc12	.
C=CCn1c(=O)c2ccc(C(=O)NC(C)C)cc2n2c(=O)n(CC(=O)Nc3ccccc3C)nc12	.
CC1(C)CC[C@]2(C(=O)O[C@@H]3O[C@H](CO)[C@@H](O)[C@H](O)[C@H]3O)CC[C@]3(C)C(=CCC4[C@@]5(C)C[C@@H](O)[C@H](O)C(CO)(CO)C5CC[C@]43C)C2[C@@H]1O (some centres not stated)	+
CCOC(=O)c1cc2n(n1)CC(C)(C(=O)NC1CCCC1)N(c1cccc(Cl)c1C)C2=O (configuration not stated)	.
